According to the supplement of paper PMC8728848:
Many of the other results were omitted from the sample, so the strongest signals are more common in it than they were.

These substances were tested on Neu5Ac(a2-6)Gal(b1-4)GlcNAc(b1-2)Man(a1-6)[GlcNAc(b1-2)Man(a1-3)]Man(b1-4)GlcNAc(b1-4)GlcNAc (assay: glycan array binding signal (z-score within array); higher = stronger binding). Settings: glycan notation: IUPAC condensed, linker removed.
In short: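 Negative Z-scores can be read as non-binding. The Z-score is calculated within each array and then averaged across arrays of one protein sequence at different concentrations or buffers and across linkers. Arrays, 3228 in all, were curated from the Consortium for Functional Glycomics database and kept only where the protein sequence was available.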

Sequence of PILRb (Mus musculus), Q2YSF2 (Q2YSF2 entry or part of it): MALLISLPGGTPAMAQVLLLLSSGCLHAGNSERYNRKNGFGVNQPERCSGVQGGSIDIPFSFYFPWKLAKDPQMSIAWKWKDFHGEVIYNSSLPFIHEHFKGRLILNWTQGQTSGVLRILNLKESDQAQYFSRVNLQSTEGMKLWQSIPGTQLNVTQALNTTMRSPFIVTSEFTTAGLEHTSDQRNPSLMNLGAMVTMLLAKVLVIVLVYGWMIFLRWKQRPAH
Sequence of Aggrecan (Rattus norvegicus), NP_071526 (chain, as listed by the source): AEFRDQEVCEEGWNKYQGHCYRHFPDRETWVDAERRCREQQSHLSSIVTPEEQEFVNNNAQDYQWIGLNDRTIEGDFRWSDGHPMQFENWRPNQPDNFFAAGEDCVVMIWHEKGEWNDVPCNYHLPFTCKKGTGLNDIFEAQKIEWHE

Substance | glycan array binding signal (z-score)
MpAFP RI GFP (Marinomonas primoryensis) | -0.058
Aggrecan (Rattus norvegicus), NP_071526 | -0.187
PILRb (Mus musculus), Q2YSF2 | -0.407
